VACV mCherry inh – vaccinia inhibition (mCherry reporter); Vaccinia virus mCherry reporter infection, fluorescence; Potency, µM (doses to about 36.5 µM), for the others: at the highest dose activity change, negative = inhibition, most hits filed as inhibitors; actives 0.63% (n = 310,000); calls by dose curve; tested in A549 cells; further: on the % scale 0 is the no-effect control and ±100 the full control effect; nearly all actives have a fitted effect of over 35% in size
Vaccinia Venus – inhibitors of vaccinia virus (Venus reporter) | actives 0.46% (n = 330,000) | Potency, µM (top dose mostly 36.5 µM), inactives show at the highest dose activity change, negative = inhibition, actives largely listed as inhibitors | AID 720580 | Vaccinia virus Venus reporter expression, fluorescence; calls by dose curve; tested in A549 cells; further: on the % scale 0 is the no-effect control and ±100 the full control effect; nearly all actives have a fitted effect of over 30% in size
NS1 inh – blocks influenza NS1 protein function; actives 0.4% (n = 270,000); Potency, µM (top dose mostly 46.1 µM), for the others: at the top dose activity, positive = more growth; AID 2326; calls by dose curve; further: actives are rising curves; nearly all actives have a fitted effect of over 50% in size
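OD600 was taken as the measure of yeast growth restored by compound in an NS1-expressing S. cerevisiae strain. Cells had been washed out of glucose medium and diluted 1:100 into galactose -URA medium, pH 6.0.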
Pf growth 96h – P. falciparum growth inhibition at 96 hour, primary screen for plastid delayed-death inhibitors; P. falciparum luciferase reporter growth, 96 h; Potency, µM (series often up to 28.7 µM), without a hit: at the top dose activity change, negative = inhibition, actives largely listed as inhibitors; actives 6.9% (n = 320,000); further: on the % scale 0 is the no-effect control and ±100 the full control effect
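Readout is luminescence from an integrated firefly luciferase in P. falciparum. Red cells, 2% hematocrit and 0.05% parasitemia final, were cultured with compound through two parasite generations (96 hours) at 37 C, 5% CO2.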
HCV inhibitor – blocks hepatitis C virus | AID 651820 | Huh7.5.1 HCVcc-Cre infection, luciferase reporter, 44 h | Potency, µM (series often up to 41.8 µM), for the others: at the highest dose activity change, negative = inhibition, usual class: inhibitors | actives 3.4% (n = 340,000); further: on the % scale 0 is the no-effect control and ±100 the full control effect
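Reporter virus HCVcc-Cre (~0.5 moi) infects cells exposed to compound; seeding density 1,000 cells/well with 4 h settling beforehand. Luminescence, 15 sec read, taken 44 h post-infection following a 15 min RT substrate incubation.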
Pf growth 48h – P. falciparum growth inhibition at 48 hours (one generation). P. falciparum luciferase growth in erythrocytes, 48 h. Potency, µM (series often up to 28.7 µM), for inactives: at the highest dose activity change, negative = inhibition, usual class: inhibitors. actives 5.9% (n = 310,000). AID 504832; further: on the % scale 0 is the no-effect control and ±100 the full control effect
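Growth was read as firefly luciferase luminescence after a 48 h, 37 C, 5% CO2 exposure of compounds to reporter-bearing P. falciparum cultures (0.1% parasitemia, 2% hematocrit final) in Albumax-supplemented RPMI 1640.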
Starred values were filed as active, the others as inactive; i = inactive; ? = inconclusive; nt = not tested or not shown. Rows were chosen to be rich in hits. Some 11% of all compounds tested hit in one or more screens of this group. Unless noted, the call rests on the fitted dose curve; in most records, active means well fitted inhibition curve with a large enough effect; inconclusive means small, poorly fitted or top-dose-only effect, or another doubt; inactive means no such curve, though single readings can be large or run the other way. Potency means the concentration at half of the fitted maximal effect.

SMILES	VACV mCherry inh	Vaccinia Venus	NS1 inh	Pf growth 96h	HCV inhibitor	Pf growth 48h
CCCn1c(N)c(N(C)C)c(=O)n(CC(=O)Nc2ccc(OC(F)(F)F)cc2)c1=O	-15%	-6%	0%	10µM*	-3%	-2%
COc1ccc(O)c(C(=O)c2coc(=N)c(C(=O)Nc3ccc(SC(F)F)cc3)c2)c1	-28%	-19%	nt	2.3µM*	?	?
Cc1nnc(NC(=O)CSc2nnc(CNC(=O)c3ccc(F)cc3)o2)s1	-21%	-11%	-2%	29%	-7%	18%
COc1cc(OC)cc(C(=O)N2CCCC(Nc3ccc(F)cc3)C2)c1 (stereo not given)	?	-8%	-5%	0%	0%	-3%
Nc1ccc2ncccc2c1N	i	-11%	6%	?	?	?
CCc1ccc(NC(=O)COc2ccc(/C=C(/C#N)c3nc4ccccc4[nH]3)cc2OC)cc1	?	?	?	?	?	2.6µM*
CCOc1ccc(C(=O)NCc2cccs2)cc1	nt	nt	-14%	0.66µM*	-8%	17%
CC(C)Cc1nnc(NC(=O)CCC(=O)NC2CCCc3ccccc32)s1 (stereo not given)	-1%	-9%	-8%	-17%	-1%	-4%
COc1ccccc1-c1csc(N2CCC(C(N)=O)CC2)n1	nt	nt	nt	?	nt	12µM*
CCCCCc1ccc(CC(=O)O)cc1	-9%	0%	-226%	9.3µM*	24%	10%
Cc1ccc(-c2nn(-c3ccccc3)c3[nH]c(=O)c(CNCc4ccccc4)cc23)cc1	?	-14%	3%	-18%	?	1µM*
CCOC(=O)c1ccc(NC(=S)NN)cc1	-24%	-20%	nt	?	21%	?
O=Cc1cn(-c2ccccc2)nc1-c1cc2ccccc2oc1=O	nt	-7%	1%	nt	?	24%
COC(=O)C(NC(C)=O)(Nc1nc2ccc(S(C)(=O)=O)cc2s1)C(F)(F)F (stereo not given)	nt	6%	1%	4%	?	24%
CCCNS(=O)(=O)c1ccc(CCC(=O)N2CCOCC2)cc1	nt	nt	1%	15%	6%	8%
COc1cc(/C=C2/C(=O)N(C)C(=S)N2C)ccc1OCc1cccc(F)c1	-14%	6%	9%	3.3µM*	?	-1%
Cc1cc(C(=O)N/N=C\c2cc(C(C)(C)C)ccc2O)n[nH]1	nt	nt	-30%	2%	?	12µM*
CC(=O)Nc1ccc(S(=O)(=O)Nc2nccs2)cc1	i	-11%	?	?	0%	-1%
O=c1[nH]c2cc3c(cc2cc1CN(CCc1ccccc1)C(=S)NCCCN1CCOCC1)OCCO3	-21%	-10%	nt	nt	?	nt
COc1ccc(N(Cc2ccccc2)S(=O)(=O)c2cccc(C(=O)Nc3ccccn3)c2)cc1	13%	-25%	nt	?	?	?
CC(C)(C)C1CCC(=NNC(=O)CC(=O)NCc2ccccc2)CC1 (stereo not given)	-12%	-15%	-1%	2.1µM*	46%	10%
COc1ccccc1-c1sc2cc3c(cc2c1C#CC1(O)CCCCC1)OCO3	i	-21%	nt	4.7µM*	?	?
COc1ccc(OC)c(S(=O)(=O)N2CCC(c3nc4ccccc4[nH]3)CC2)c1	-20%	-11%	nt	10µM*	0%	?
COc1cc(/C=C(/C#N)c2nc3ccccc3[nH]2)ccc1OCc1ccc(C(=O)O)o1	-7%	0%	11%	?	-1%	?
O=C(Nc1ccccc1SCC1CSc2nc3ccccc3c(=O)n21)c1cccc(Cl)c1 (stereo not given)	nt	-30%	-7%	?	-5%	10µM*
SMILES	VACV mCherry inh	Vaccinia Venus	NS1 inh	Pf growth 96h	HCV inhibitor	Pf growth 48h
C/C(=N\Nc1cccc(Cl)c1)c1ccc(-n2ccnc2)cc1	-3%	-22%	4%	12µM*	-25%	?
Nc1c(C(=O)NCCc2ccc(Cl)cc2)sc2ccc(S(=O)(=O)N3CCCCC3)cc12	nt	nt	?	?	-24%	10µM*
Brc1ccc2[nH]c3c(NCc4ccccn4)ncnc3c2c1	i	-8%	-5%	?	?	?
Nc1nc(SCC(=O)N2CCCc3ccccc32)[nH]c(=O)c1-c1ccccc1	i	-7%	-5%	0%	13%	14%
Cn1cccc1Cc1nnc(SCC(=O)NCc2ccccc2Cl)n1-c1ccc(F)cc1	nt	nt	-28%	?	-20%	nt
CC1=CC(=O)c2c(O)cccc2C1=O	i	-10%	nt	nt	nt	nt
Cc1cccc2c1-c1sc(C(=O)Nc3ccccc3C(N)=O)cc1CO2	-24%	-21%	nt	nt	nt	nt
COCCN(Cc1ccccc1)C(=O)c1cc(S(=O)(=O)N2CCCCCC2)ccc1OC	-7%	-20%	nt	?	14%	?
Cc1nccc(-c2cccc(N/N=C(\C#N)C(=O)c3ccccc3)c2)n1	nt	nt	-1%	5.2µM*	-5%	13µM*
COCCCNC(=S)N1CCN(c2ccc([N+](=O)[O-])cc2)CC1	-9%	-11%	8%	-26%	?	6.6µM*
O=C(NC1(C(F)(F)F)NC(=O)N(Cc2ccccc2)C1=O)c1cccnc1 (stereo not given)	nt	-7%	1%	2.9µM*	-3%	nt
O=C(CCNC(=O)c1ccccc1Cl)NN=Cc1ccccc1[N+](=O)[O-]	-13%	-24%	nt	nt	-8%	nt

Screening results: PubChem BioAssay, National Center for Advancing Translational Sciences (NCATS)
